Molecules are shown by their SMILES. Inconclusive results are not listed. Where a call stands in place of a potency, no number is given. The source made the active and inactive calls. Calls come from the whole dose curve; as a rule, active = well fitted activation curve with a large enough effect in the signal ratio in the repeat runs (not every such curve was filed as active); inconclusive = weak or mixed curves, or effect the other way; inactive = no such curve, though single readings can be large or run the other way; the % refers to the signal ratio.
Potency is the fitted concentration of half-maximal effect.

This test is described as follows: qHTS assay for small molecule agonists of the antioxidant response element (ARE) signaling pathway (AID 743202). The note with it: HepG2 ARE-bla reporter, beta-lactamase FRET, 16 h; series mostly up to 73.3 µM. From the text: U.S. Tox21 Program National Center for Advancing Translational Sciences [NCATS] NIH Chemical Genomics Center [NCGC] U.S. Environmental Protection Agency [EPA] National Institutes of Environmental Health Sciences [NIEHS] National Toxicology Program [NTP] U.S. Food and Drug Administration [FDA] Tox21 Assay Overview: Oxidative stress has been implicated in the pathogenesis of a variety of diseases ranging from cancer to neurodegeneration. The antioxidant response element (ARE) signaling pathway plays an important role in the amelioration of oxidative stress. The CellSensor ARE-bla HepG2 cell line (Invitrogen) can be used for analyzing the Nrf2/antioxidant response signaling pathway. Nrf2 (NF-E2-related factor 2) and Nrf1 are transcription factors that bind to AREs and activate these genes. The CellSensor ARE-bla Hep G2 cell line contains a beta-lactamase reporter gene under control of the Antioxidant Response Element (ARE) stably integrated into HepG2 cells. The activation of the report gene under culture conditions can be detected by fluorescence intensity. This cell line has been used to screen the Tox21 10K compound library to identify agonists that induce oxidative stress.
Tox21 Assay Protocol Summary: The ARE-bla cells were dispensed at 2,000 cells/5 ul/well in 1536-well black wall/clear bottom plates using a Multidrop dispenser. After the assay plates were incubated at a 37 C/5% CO2 incubator for 5 hours, 23 nL of compounds dissolved in DMSO, positive controls or DMSO only was transferred to the assay plate by a pin tool. The plates were incubated at 37 C for 16 hours. After 1 uL of LiveBLAzer B/G FRET substrate was added using a Flying Reagent Dispenser, the plates were incubated at room temperature for 2 hours, and fluorescence intensity was measured by an Envision plate reader.
On the technique in general: In qHTS, concentration-response curves come from the screen itself.
For `CC(COC(C)(C)C)OCCCO` (stereo not given), the Potency result is “inactive”. Take `CCCCCCCC/C=C\CCCCCCCC(=O)OCCCC`: the Potency entry is “inactive”.

`CC(S)C(=O)NCC(=O)O` (stereo not given): the Potency entry was “inactive”.

`O=C(/N=N/C(=O)OCc1ccccc1)OCc1ccccc1`: the Potency entry is “inactive”.

For the compound `CC(=C(CCOC(=O)C(C)C)SSC(CCOC(=O)C(C)C)=C(C)N(C=O)Cc1cnc(C)nc1N)N(C=O)Cc1cnc(C)nc1N`, the Potency result was “inactive”. Still for that read-out and setting: with `COCCOCCOCCOCCO` the entry was “inactive”. Take `CC(C)(C)c1cc(CCC(=O)NN)cc(C(C)(C)C)c1O`: the Potency result is “inactive”. Still for that read-out and setting: with `Cc1cc(NC(=O)C2=C(O)c3ccccc3S(=O)(=O)N2C)no1` the entry was “inactive”; with `O=C(OCC(O)CO)c1ccccc1Nc1ccnc2c(C(F)(F)F)cccc12` (stereo not given), 26.6 µM (active). Turning to `O=C(OCC(COC(=O)c1cccnc1)(COC(=O)c1cccnc1)COC(=O)c1cccnc1)c1cccnc1`, the Potency entry was “inactive”. Same read-out and setting: with `CCOC(=O)c1ncn2c1CN(C)C(=O)c1cc(F)ccc1-2` the entry was “inactive”. The same measure, in the same setting: with `C=C1CC/C=C(\C)CC[C@@H]2[C@@H]1CC2(C)C` the entry was “inactive”; with `CCOc1cc(NC(C)=O)ccc1C(=O)OC`, “inactive”. Same read-out and setting: with `CCO[Si](CCCS)(OCC)OCC` the entry was “inactive”; with `CC(=O)OC(C)OC(=O)C(C)c1ccc(-c2ccccc2)c(F)c1` (stereo not given), “inactive”. For `COC(=O)C1CC(=O)C(C(=O)OC)CC1=O` (stereo not given), the activation is -4.53% [at 8.36 µM] (inactive). On to `CC(C)C(=O)OCc1cccc(OC(=O)[C@@H]2N3C(=O)[C@@H](NC(=O)Cc4ccccc4)[C@H]3SC2(C)C)c1`, for which the Potency entry was “inactive”.

As to `CN(C)C(=O)CNC(=O)Cc1ccccc1`, the Potency entry was “inactive”. Same read-out and setting: with `CCOC(=O)c1ccc(OC(=O)CCCCCN=C(N)N)cc1` the entry was “inactive”. Still for that read-out and setting: with `CC(C)OC(=O)CCCCC(=O)OC(C)C` the figure was 30.7 µM (active); with `C=C(C)C(=O)OCCOP(=O)(O)OCCOC(=O)C(=C)C`, “inactive”. The same measure, in the same setting: with `CO[C@@H]1[C@@H](OC(N)=O)[C@@H](O)[C@H](Oc2ccc3c(O)c(NC(=O)c4ccc(O)c(CC=C(C)C)c4)c(=O)oc3c2C)OC1(C)C` the entry was “inactive”. In the case of `Cc1cc2cc3c(C)cc(=O)oc3c(C)c2o1`, the Potency result is “inactive”.

Turning to `CN=C(NC#N)Nc1ccc(C2=NNC(=O)CC2C)cc1` (stereo not given), the Potency entry was “inactive”. On the same count and under the same terms, with `C=C(C)C(=O)OCC(C)(C)COC(=O)C(=C)C` the entry was “inactive”. Same read-out and setting: with `CCCCCCN` the entry was “inactive”. Still for that read-out and setting: the value for `CC(C)(C)c1nnc(NS(=O)(=O)c2ccc(N)cc2)s1` was “inactive”; that for `CC(C)CC(C)CC(C)CC(C)COC(=O)c1ccccc1C(=O)OCC(C)CC(C)CC(C)CC(C)C` (stereo not given) was “inactive”; that for `Nc1ccc([N+](=O)[O-])c(N)c1` was “inactive”. Consider `Nc1cccc(O)c1`, for which the Potency result is “inactive”. On the same count and under the same terms, the value for `CCCCC(CC)COCCO` (stereo not given) was “inactive”. Turning to `C=C(C)C1CCC(C)(O)CC1` (stereo not given), the Potency entry is “inactive”.

As to `CC(C)NCC(O)COc1cccc2[nH]ccc12` (stereo not given), the Potency result was “inactive”.

Consider `O=C1c2cccc3c2[C@H](CCC3)CN1[C@@H]1CN2CCC1CC2`, for which the Potency entry is “inactive”. For the compound `O=S(O)(O)=S`, the activation was -7.19% [at 8.36 µM] (inactive).

For the compound `COc1ccc(Br)c(C)c1`, the Potency entry was “inactive”. On the same count and under the same terms, the value for `CC(C(=O)O)c1ccc2c(c1)CC(=O)c1ccccc1S2` (stereo not given) was “inactive”; that for `Brc1ccc(-c2ccccc2)cc1` was “inactive”. Same read-out and setting: with `c1ccc2c(c1)ccc1c3ccccc3ccc21` the figure was 24.8 µM (active). On the same count and under the same terms, the value for `O=C1O[C@@H]2[C@@H](O)[C@H](O)O[C@@H]2[C@H]1O` was “inactive”.

Source of the values: PubChem BioAssay (Tox21).
